Bioassay records: PubChem, several laboratories
This is a sample that favours compounds with a hit; in the whole collection about 12% have one here.
Lmaj promast – Leishmania major promastigote growth inhibition, primary screen; Leishmania major promastigotes, resazurin fluorescence viability; inhibition, % at 10 µM; 9% of 200,000 active; in the data active = inhibition above about 50%;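 note: promastigotes grown with compound for 44 hours at 28 °C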
CHOP inh – inhibitors of CHOP promoter induction, primary screen, cell-based, unfolded protein response, luciferase reporter. CHO-K1 CHOP-promoter luciferase, tunicamycin-induced, 15-18 h. 3.8% of 220,000 active. inhibition, % at 10 µM;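 active = compounds that reduced the stress-induced luciferase reporter signal by more than about 70% of percent inhibition, limit read from the data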;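 note: 0% = tunicamycin plus vehicle and 100% = wells without tunicamycin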
Arbovirus inh – antivirals against arbovirus infection, primary screen, cell-based, full library, 10K replicate subset; 0.37% of 200,000 active; arbovirus infection cell-based antiviral screen; AID 1251, 2008; inhibition, % at 10 µM; in the data active = inhibition above about 30%
WT yeast gro inh – growth inhibition of WT strain, primary screen, mitochondrial fusion inhibitor project, WT and mutant strains, chemical genetic. mitochondrial fusion phenotypic screen. inhibition, % at 10 µM. 2.1% of 190,000 active; in the data active = inhibition above about 58%; tested in S. cerevisiae
* marks the source's active call; other numbers are inactive results; / = no result given.

SMILES	Lmaj promast	CHOP inh	Arbovirus inh	WT yeast gro inh
Cc1cccc(/C=N/Nc2cc(N3CCOCC3)nc(N3CCOCC3)n2)c1	87*	-1	-23	21
Cc1ccccc1NC(=S)N1CCN(Cc2ccccc2)CC1	-3	14	6	18
CC1(C)CC(=O)C2=C(C1)NC1=C(C(=O)c3ccccc31)C2c1ccc(O)cc1 (stereo not given)	-13	11	9	-17
C/C(=C\C(=O)c1sccc1Cl)N(C)C	6	-11	1	-7
Cc1ccc(-c2nc3ccccc3o2)cc1NC(=O)c1ccc2c(c1)OCO2	2	87*	-11	/
CC(C)(C)NC(=O)CSCc1ccc(Br)cc1	-2	14	0	-5
Cc1c(C(c2ccc([N+](=O)[O-])cc2)c2c(C)n(C)n(-c3ccccc3)c2=O)c(=O)n(-c2ccccc2)n1C	-5	-3	8	5
Cc1cc(N2CCN(c3ccccc3)CC2)nc(-n2nc(C)cc2C)n1	72*	-111	2	72*
Brc1cc2c(cc1/C=N/Nc1nc(N3CCCCC3)nc(N3CCCCC3)n1)OCO2	67*	-25	-9	27
CCCS(=O)(=O)N1CCN(Cc2ccccc2OCC)CC1	-4	27	-1	-4
Cc1onc(-c2c(Cl)cccc2Cl)c1C(=O)N1CCc2ccccc2C1	95*	13	12	-10
Cc1ccc(CC2SC(=Nc3ccccc3)N(c3ccccc3)C2=O)cc1 (stereo not given)	53*	58	-13	61*
Cc1cccc(C)c1NC(=O)CSc1nc2ccccc2c(=O)[nH]1	-6	71*	-7	-3
CC(C)C(=O)NNC(=O)CSc1nc(C2CCCCC2)nc2ccccc12	5	62	6	1
Cc1cc2nnc(SCC(=O)OC(C)C)n2c2ccccc12	0	-34	4	-2
CCCCn1cnc2c1c(=O)n(CC(=O)c1cc(C)n(C)c1C)c(=O)n2CC(C)C	96*	19	-2	-5
CC(=O)Nc1ccc(N2CCOCC2)c([N+](=O)[O-])c1	-4	25	2	-3
COc1cc(CNCCN2CCOCC2)ccc1OCc1ccc(Cl)cc1	94*	42	-32	3
C=CCc1ccc(O)c(-c2ccc(O)c(CC=C)c2)c1	17	10	-20	63*
Cc1cc(C)nc(Nc2n[nH]c(COc3ccc4ccccc4c3)n2)n1	-2	87*	8	9
CCN(C(=O)COC(=O)c1ccccc1Nc1cccc(C)c1C)C1CCS(=O)(=O)C1 (stereo not given)	-1	70*	3	15
Cc1ccc(/C=C2\C(=O)ON=C2c2ccccc2)o1	0	12	-4	20
O=C(O)Cc1cc(I)c(Oc2ccc(O)c(I)c2)c(I)c1	-11	7	52*	-12
N#CC1=C(N)Oc2c(ccc3cccnc23)C1c1cccnc1 (stereo not given)	-12	-5	-18	6
Cc1cccc(OCC2CCCN(Cc3nc(C4CC4)no3)C2)c1 (stereo not given)	62*	-2	16	24
SMILES	Lmaj promast	CHOP inh	Arbovirus inh	WT yeast gro inh
NS(=O)(=O)c1ccc(NC(=S)N2CCN(Cc3ccc4c(c3)OCO4)CC2)cc1	-3	9	6	6
COc1cccc(C(C(=O)NC(C)(C)C)N(CC(C)C)C(=O)CCC(=O)Nc2cc(C)on2)c1OC (stereo not given)	-2	33	-3	9
COc1ccccc1-n1c(SCC(=O)Nc2ccc3c(c2)OCO3)nc2c(c1=O)SCC2	89*	67	1	-1
O=C(CN1CCN(S(=O)(=O)c2ccc(Cl)s2)CC1)N1CCOCC1	/	-4	/	/
CC(=O)NC(NC(=S)Nc1ccc(S(N)(=O)=O)cc1)C(Cl)(Cl)Cl (stereo not given)	/	3	/	/
C=CCNCCOc1ccccc1-c1ccccc1	18	14	2	17
CC1=C(C#N)c2nc(N)c(C#N)c(C)c2/C1=C\c1ccc(C)cc1	100*	98*	-10	4
O=C(c1ccc(S(=O)(=O)c2ccc(F)cc2)c([N+](=O)[O-])c1)N1CCCCCC1	98*	59	-12	5
O=C(CCCC(=O)N(c1ccc2c(c1)OCCO2)C(C(=O)NC1CCCCC1)c1ccc(Cl)cc1)Nc1ccccn1 (stereo not given)	58*	-8	-4	4
CC(C)c1nc2sc(C(=O)O)c(N)c2c2c1CCCC2	/	17	/	/
N#CCc1ccc(NS(=O)(=O)c2ccc(C3CCCCC3)cc2)cc1	8	81*	-29	62*
COc1ccc2cc(/C=N/NC(=O)c3ccc(CN(c4cccc(Cl)c4Cl)S(C)(=O)=O)cc3)c(Cl)nc2c1	80*	22	-28	0
NC(=S)c1cc2cc(Cl)ccc2oc1=O	/	13	/	/
Cc1nc2ccccc2c(=O)n1/N=C/c1ccccn1	-10	-2	3	-10
